Like-named read-outs stand apart in the source and are kept apart here.
Legend:
FGFR1 = settings: concentration: 1 μM, replicates: in singlicate; n = 1
FGFR2 = settings: concentration: 1 μM, replicates: in singlicate; n = 1
FGFR3 = settings: concentration: 1 μM, replicates: in singlicate; n = 1
FGFR4 = settings: concentration: 1 μM, replicates: in singlicate; n = 1
FGR = settings: concentration: 1 μM, replicates: in singlicate; n = 1
FLT1 = settings: concentration: 1 μM, replicates: in singlicate; n = 1
FLT3-autoinhibited = settings: concentration: 1 μM, replicates: in singlicate; n = 1
FLT3 = settings: concentration: 1 μM, replicates: in singlicate; n = 1
FLT4 = settings: concentration: 1 μM, replicates: in singlicate; n = 1
FRK = settings: concentration: 1 μM, replicates: in singlicate; n = 1
FYN = settings: concentration: 1 μM, replicates: in singlicate; n = 1
GAK = settings: concentration: 1 μM, replicates: in singlicate; n = 1
GCN2(Kin.Dom.2,S808G) = tested on: T1, GCN2(Kin.Dom.2,S808G); settings: concentration: 1 μM, replicates: in singlicate; n = 1
T1 construct: gene EIF2AK4

GRK1 = settings: concentration: 1 μM, replicates: in singlicate; n = 1
GRK2 = tested on: T2, GRK2; settings: concentration: 1 μM, replicates: in singlicate; n = 1
T2 construct: gene ADRBK1

GRK3 = tested on: T3, GRK3; settings: concentration: 1 μM, replicates: in singlicate; n = 1
T3 construct: gene ADRBK2

GRK4 = settings: concentration: 1 μM, replicates: in singlicate; n = 1
GRK7 = settings: concentration: 1 μM, replicates: in singlicate; n = 1
GSK3A = settings: concentration: 1 μM, replicates: in singlicate; n = 1
GSK3B = settings: n = 1
[1] = concentration: 1 μM, replicates: in singlicate
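Note: KINOMEscan kinase panel screen.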

NCCCC(NC(=O)c1cc(Br)c(-c2ccnc3[nH]ccc23)s1)c1ccccc1.O=C(O)C(F)(F)F.O=C(O)C(F)(F)F (stereo not drawn) [GSK1287544]
%Inh (FGFR1): 52% | %Inh (FGFR2): 16% | %Inh (FGFR3): 30% | %Inh (FGFR4): 18% | %Inh (FGR): 24% | %Inh (FLT1): 60% | %Inh (FLT3-autoinhibited): 6% | %Inh (FLT3): 83% | %Inh (FLT4): 38% | %Inh (FRK): 2% | %Inh (FYN): 2% | %Inh (GAK): 23% | %Inh (GCN2(Kin.Dom.2,S808G)): 7% | %Inh (GRK1): 68% | %Inh (GRK2): 75% | %Inh (GRK3): 85% | %Inh (GRK4): 57% | %Inh (GRK7): 83% | %Inh (GSK3A): 0% | %Inh (GSK3B; [1]): 15%

COc1cc(Nc2ncc3c(C)nc(-c4cc5ccccc5[nH]4)n3n2)cc(OC)c1OC [GW869516]
%Inh (FGFR1): 35% | %Inh (FGFR2): 21% | %Inh (FGFR3): 30% | %Inh (FGFR4): 15% | %Inh (FGR): 40% | %Inh (FLT1): 23% | %Inh (FLT3-autoinhibited): 75% | %Inh (FLT3): 96.3% | %Inh (FLT4): 1% | %Inh (FRK): 39% | %Inh (FYN): 30% | %Inh (GAK): 34% | %Inh (GCN2(Kin.Dom.2,S808G)): 88% | %Inh (GRK1): 0% | %Inh (GRK2): 0% | %Inh (GRK3): 0% | %Inh (GRK4): 19% | %Inh (GRK7): 0% | %Inh (GSK3A): 0% | %Inh (GSK3B; [1]): 0%

Cc1ccc(C(=O)N2CC[C@@H](O)C2)cc1-n1c(C)cc(OCc2ccc(F)cc2F)c(Br)c1=O
%Inh (FGFR1): 80% | %Inh (FGFR2): 66% | %Inh (FGFR3): 21% | %Inh (FGFR4): 0% | %Inh (FGR): 0% | %Inh (FLT1): 46% | %Inh (FLT3-autoinhibited): 0% | %Inh (FLT3): 14% | %Inh (FLT4): 0% | %Inh (FRK): 14% | %Inh (FYN): 21% | %Inh (GAK): 0% | %Inh (GCN2(Kin.Dom.2,S808G)): 0% | %Inh (GRK1): 16% | %Inh (GRK2): 0% | %Inh (GRK3): 0% | %Inh (GRK4): 0% | %Inh (GRK7): 0% | %Inh (GSK3A): 0% | %Inh (GSK3B; [1]): 0%

O=C(Nc1n[nH]c2cc(-c3ccoc3)ccc12)C1CC1 [SB-738481]
%Inh (FGFR1): 0% | %Inh (FGFR2): 0% | %Inh (FGFR3): 7% | %Inh (FGFR4): 0% | %Inh (FGR): 22% | %Inh (FLT1): 27% | %Inh (FLT3-autoinhibited): 17% | %Inh (FLT3): 91.8% | %Inh (FLT4): 0% | %Inh (FRK): 0% | %Inh (FYN): 0% | %Inh (GAK): 2% | %Inh (GCN2(Kin.Dom.2,S808G)): 0% | %Inh (GRK1): 18% | %Inh (GRK2): 0% | %Inh (GRK3): 0% | %Inh (GRK4): 44% | %Inh (GRK7): 9% | %Inh (GSK3A): 92.7% | %Inh (GSK3B; 1 µM): 54%

O=C(Nc1cccc(Oc2ccc3nc(NC(=O)C4CC4)cn3n2)c1)c1ccccc1C(F)(F)F
%Inh (FGFR1): 1% | %Inh (FGFR2): 23% | %Inh (FGFR3): 0% | %Inh (FGFR4): 2% | %Inh (FGR): 55% | %Inh (FLT1): 99.7% | %Inh (FLT3-autoinhibited): 0% | %Inh (FLT3): 20% | %Inh (FLT4): 99.9% | %Inh (FRK): 30% | %Inh (FYN): 33% | %Inh (GAK): 4% | %Inh (GCN2(Kin.Dom.2,S808G)): 7% | %Inh (GRK1): 9% | %Inh (GRK2): 0% | %Inh (GRK3): 0% | %Inh (GRK4): 46% | %Inh (GRK7): 0% | %Inh (GSK3A): 7% | %Inh (GSK3B; [1]): 0%

O=C(Nc1ccccc1F)NC1CCN(c2ccnc(Nc3ccc(F)cc3)n2)CC1 [GSK1379800]
%Inh (FGFR1): 0% | %Inh (FGFR2): 0% | %Inh (FGFR3): 0% | %Inh (FGFR4): 2% | %Inh (FGR): 18% | %Inh (FLT1): 29% | %Inh (FLT3-autoinhibited): 0% | %Inh (FLT3): 0% | %Inh (FLT4): 0% | %Inh (FRK): 0% | %Inh (FYN): 8% | %Inh (GAK): 0% | %Inh (GCN2(Kin.Dom.2,S808G)): 0% | %Inh (GRK1): 0% | %Inh (GRK2): 0% | %Inh (GRK3): 0% | %Inh (GRK4): 0% | %Inh (GRK7): 0% | %Inh (GSK3A): 5% | %Inh (GSK3B; [1]): 12%

O=C(Nc1cccc(-c2nn3ccccc3c2-c2ccnc(Nc3cccc(C(F)(F)F)c3)n2)c1)c1c(F)cccc1F [GSK292658]
%Inh (FGFR1): 0% | %Inh (FGFR2): 20% | %Inh (FGFR3): 9% | %Inh (FGFR4): 0% | %Inh (FGR): 92.5% | %Inh (FLT1): 78% | %Inh (FLT3-autoinhibited): 5% | %Inh (FLT3): 62% | %Inh (FLT4): 36% | %Inh (FRK): 72% | %Inh (FYN): 56% | %Inh (GAK): 3% | %Inh (GCN2(Kin.Dom.2,S808G)): 10% | %Inh (GRK1): 3% | %Inh (GRK2): 0% | %Inh (GRK3): 0% | %Inh (GRK4): 15% | %Inh (GRK7): 3% | %Inh (GSK3A): 5% | %Inh (GSK3B; [1]): 4%

COc1ccc(-c2coc3ccc(-c4nnc(SCc5ccc(OC)c(C(F)(F)F)c5)o4)cc23)cc1
%Inh (FGFR1): 0% | %Inh (FGFR2): 17% | %Inh (FGFR3): 17% | %Inh (FGFR4): 2% | %Inh (FGR): 0% | %Inh (FLT1): 0% | %Inh (FLT3-autoinhibited): 19% | %Inh (FLT3): 10% | %Inh (FLT4): 13% | %Inh (FRK): 0% | %Inh (FYN): 3% | %Inh (GAK): 10% | %Inh (GCN2(Kin.Dom.2,S808G)): 0% | %Inh (GRK1): 19% | %Inh (GRK2): 0% | %Inh (GRK3): 0% | %Inh (GRK4): 0% | %Inh (GRK7): 21% | %Inh (GSK3A): 25% | %Inh (GSK3B; [1]): 4%

CN(C)Cc1ccc(-c2ccc3c(Nc4ccc(Oc5ccccn5)cc4)ccnc3c2)o1 [GW567148]
%Inh (FGFR1): 0% | %Inh (FGFR2): 12% | %Inh (FGFR3): 5% | %Inh (FGFR4): 0% | %Inh (FGR): 81% | %Inh (FLT1): 32% | %Inh (FLT3-autoinhibited): 53% | %Inh (FLT3): 95.5% | %Inh (FLT4): 21% | %Inh (FRK): 25% | %Inh (FYN): 71% | %Inh (GAK): 82% | %Inh (GCN2(Kin.Dom.2,S808G)): 0% | %Inh (GRK1): 0% | %Inh (GRK2): 0% | %Inh (GRK3): 0% | %Inh (GRK4): 0% | %Inh (GRK7): 10% | %Inh (GSK3A): 0% | %Inh (GSK3B; [1]): 6%

— PMC5540273 (PLoS ONE, 2017)
